# Publication PMC8384837, “Expanding the binding specificity for RNA recognition by a PUF domain”
# Key:
# Experiment in all cases: yeast three-hybrid, YBZ-1, SC-Leu-His + 0.5 mM 3-AT, 4 days
# Details in all cases: tags: N-Gal4 AD-HA kept; label: inside an RPR1-promoter hybrid RNA with tandem MS2 sites; ssRNA
# PUM1 PUF domain R5-ERL = PUM1 PUF domain R5-ERL (Homo sapiens, UniProt Q14671 828-1176, C1007E;Q1011L)
# Summary of the method: (§1)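 A centromeric plasmid in strain YBZ-1 co-expressed Pumilio-1 PUF domain libraries, randomized at the three base-contacting residues of each repeat, with matching RNA elements; the strain carries a LexA–MS2 coat fusion and a HIS3 reporter. After four days on SC-Leu (input) or SC-Leu-His + 0.5 mM 3-AT (selection), the repeat regions were PCR-amplified and Illumina-sequenced. The interaction score is the log change in variant frequency from input to selection, using log2 and a pseudocount of 1 where absent.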
# PUM1 PUF domain R7-RGQ = PUM1 PUF domain R7-RGQ (Homo sapiens, UniProt Q14671 828-1176, S1079R;N1080G;E1083Q)
# Summary of the method: as §1
# PUM1 PUF domain R5-KMW = PUM1 PUF domain R5-KMW (Homo sapiens, UniProt Q14671 828-1176, C1007K;R1008M;Q1011W)
# Summary of the method: as §1
# PUM1 PUF domain R5-KTV = PUM1 PUF domain R5-KTV (Homo sapiens, UniProt Q14671 828-1176, C1007K;R1008T;Q1011V)
# Summary of the method: as §1
# PUM1 PUF domain R3-WFE = PUM1 PUF domain R3-WFE (Homo sapiens, UniProt Q14671 828-1176, C935W;R936F;Q939E)
# Summary of the method: as §1
# PUM1 PUF domain R3-QRG = PUM1 PUF domain R3-QRG (Homo sapiens, UniProt Q14671 828-1176, C935Q;Q939G)
# Summary of the method: as §1
# PUM1 PUF domain R6-FRI = biological target: T1, PUM1 PUF domain R6-FRI (Homo sapiens, UniProt Q14671 828-1176, N1043F;Y1044R;Q1047I)
# T1 sequence: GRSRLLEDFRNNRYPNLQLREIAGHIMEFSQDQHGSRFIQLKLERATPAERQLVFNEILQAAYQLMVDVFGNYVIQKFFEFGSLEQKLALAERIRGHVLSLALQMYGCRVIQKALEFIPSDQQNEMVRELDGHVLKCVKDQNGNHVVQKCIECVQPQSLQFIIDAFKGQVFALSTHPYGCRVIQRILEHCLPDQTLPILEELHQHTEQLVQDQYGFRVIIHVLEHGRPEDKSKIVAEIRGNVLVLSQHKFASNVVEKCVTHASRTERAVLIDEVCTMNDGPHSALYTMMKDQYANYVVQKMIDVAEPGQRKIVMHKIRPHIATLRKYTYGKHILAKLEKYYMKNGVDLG
# Summary of the method: as §1
# PUM1 PUF domain R4-ALY = PUM1 PUF domain R4-ALY (Homo sapiens, UniProt Q14671 828-1176, N971A;H972L;Q975Y)
# Summary of the method: as §1
# PUM1 PUF domain R3-RSL = PUM1 PUF domain R3-RSL (Homo sapiens, UniProt Q14671 828-1176, C935R;R936S;Q939L)
# Summary of the method: as §1
# PUM1 PUF domain R3-RAD = PUM1 PUF domain R3-RAD (Homo sapiens, UniProt Q14671 828-1176, C935R;R936A;Q939D)
# Summary of the method: as §1
sequence,measurement,setting,value
GGCUAGAACUAGUGGAUCCCCCGGCGCCCGGCGGCUCGAGCCCGGGUAAGUGUGAAUAGUCUGCAUGCCGCCGGGCGCCAUGCCUGCAGGUCGACUCUAGAAAACAUG,binding signal,PUM1 PUF domain R5-ERL,1.92 log2 enrichment (interaction score)
GGCUAGAACUAGUGGAUCCCCCGGCGCCCGGCGGCUCGAGCCCGGGUAAGUCUAAAUAGUCUGCAUGCCGCCGGGCGCCAUGCCUGCAGGUCGACUCUAGAAAACAUG,binding signal,PUM1 PUF domain R7-RGQ,4.22 log2 enrichment (interaction score)
GGCUAGAACUAGUGGAUCCCCCGGCGCCCGGCGGCUCGAGCCCGGGUAAGUGUCAAUAGUCUGCAUGCCGCCGGGCGCCAUGCCUGCAGGUCGACUCUAGAAAACAUG,binding signal,PUM1 PUF domain R5-KMW,3.19 log2 enrichment (interaction score)
same,binding signal,PUM1 PUF domain R5-KTV,2.38 log2 enrichment (interaction score)
same,binding signal,PUM1 PUF domain R5-ERL,3.87 log2 enrichment (interaction score)
GGCUAGAACUAGUGGAUCCCCCGGCGCCCGGCGGCUCGAGCCCGGGUAAGUGUAAGUAGUCUGCAUGCCGCCGGGCGCCAUGCCUGCAGGUCGACUCUAGAAAACAUG,binding signal,PUM1 PUF domain R3-WFE,3.04 log2 enrichment (interaction score)
same,binding signal,PUM1 PUF domain R3-QRG,3.07 log2 enrichment (interaction score)
GGCUAGAACUAGUGGAUCCCCCGGCGCCCGGCGGCUCGAGCCCGGGUAAGUGUAAAUAGUCUGCAUGCCGCCGGGCGCCAUGCCUGCAGGUCGACUCUAGAAAACAUG,binding signal,PUM1 PUF domain R5-KMW,1.25 log2 enrichment (interaction score)
same,binding signal,PUM1 PUF domain R6-FRI,3.38 log2 enrichment (interaction score)
same,binding signal,PUM1 PUF domain R4-ALY,3.56 log2 enrichment (interaction score)
same,binding signal,PUM1 PUF domain R5-ERL,5.49 log2 enrichment (interaction score)
GGCUAGAACUAGUGGAUCCCCCGGCGCCCGGCGGCUCGAGCCCGGGUAAGUGUAAUUAGUCUGCAUGCCGCCGGGCGCCAUGCCUGCAGGUCGACUCUAGAAAACAUG,binding signal,PUM1 PUF domain R3-RSL,2.55 log2 enrichment (interaction score)
same,binding signal,PUM1 PUF domain R3-QRG,2.4 log2 enrichment (interaction score)
same,binding signal,PUM1 PUF domain R3-RAD,4.21 log2 enrichment (interaction score)
